# Hits are enriched below; roughly 17% of the tested compounds scored in any of these assays.
# HepG2 viability = qHTS for Inhibitors of TGF-b: Cytotox Counterscreen; Potency, µM (series often up to 46.1 µM), inactives show at the top dose activity change, negative = cytotoxicity, hits mostly cytotoxic; HepG2 CAGA-GFP viability, ATP luminescence, 18 h; hit rate 0.76% among 410,000; AID 588856, 2011
#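 HepG2 CAGA-GFP cells (1000/well, DMEM with 1% FBS) received compound, then TGF-beta at 500 pg/mL final, and were incubated 18 hours at 37 degrees C. Viability was read by CellTiter-Glo luminescence. Media-only wells were set as complete cell-killing and DMSO as no toxicity.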
# DT40 TDP1 CPT = qHTS for Inhibitors of human tyrosyl-DNA phosphodiesterase 1 (TDP1): qHTS in cells in presence of CPT; chicken DT40 Tdp1-/-;hTDP1 cells + 20 nM CPT, ATP luminescence, 48 h; hit rate 12% among 420,000; Potency, µM (titrated, usually from 46.2 µM), for the others: at the top dose activity change, negative = growth inhibition, actives largely listed as inhibitors; note: % is set by controls: 0 for no effect and ±100 for the full control effect; nearly all actives have a fitted effect of over 55% in size
#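 Chicken DT40 Tdp1-/- cells stably complemented with human TDP1 were seeded at 400 cells/well in medium containing 20 nM camptothecin, exposed to pin-transferred compounds, and grown at 37 °C for at least 48 hr. Viability was read as ATP luminescence.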
# HT1080NT lethal = qHTS for induction of synthetic lethality in tumor cells producing 2HG: qHTS for the HT-1080-NT fibrosarcoma cell line | HT-1080-NT fibrosarcoma viability, CellTiter-Glo ATP luminescence, 48 h | Potency, µM (doses to about 46.1 µM), for the others: at the top dose activity, negative = less viability, usual class: cytotoxic | hit rate 1.6% among 360,000;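 note: NT is the 2HG producing partner of a matched IDH1 knockdown line; 0% = DMSO-treated cells and -100% = media-only wells without cells; nearly all actives have a fitted effect of over 55% in size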
#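 Read-out is CellTiter-Glo luminescence after 10 minutes at room temperature, following 48 hours' compound treatment of HT-1080-NT cells (750 cells/well, RPMI, 5% FBS, 37 degrees C).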
# DT40 TDP1 no CPT = qHTS for Inhibitors of human tyrosyl-DNA phosphodiesterase 1 (TDP1): qHTS in cells in absence of CPT; DT40 Tdp1-/- hTDP1 cells, no CPT, ATP luminescence, 48 h; Potency, µM (titrated, usually from 46.2 µM), inactives show at the top dose activity change, negative = growth inhibition, most hits filed as inhibitors; hit rate 15% among 420,000; AID 686978, 2013; note: % is set by controls: 0 for no effect and ±100 for the full control effect; nearly all actives have a fitted effect of over 55% in size
#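 Camptothecin absent (DMSO only). Human TDP1-complemented DT40 knockout cells, 400 cells/well, 37 °C for minimum 48 hr; ATP measured via CellTiter-Glo, 30 min dark incubation, luminescence.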
# HT1080 IDH1KD tx = qHTS for induction of synthetic lethality in tumor cells producing 2HG: qHTS for the HT-1080-IDH1KD cell line; hit rate 2% among 360,000; AID 686971, 2013; HT-1080 IDH1 knockdown viability, ATP luminescence, 48 h; Potency, µM (titrated, usually from 46.1 µM), for the others: at the highest dose activity, negative = toxicity, hits mostly cytotoxic;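 note: 0% = DMSO wells and -100% = cell-free medium wells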
#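 Using the IDH1-knockdown HT-1080 line run in the same batch and compound series as the NT line, viability after 48 h at 37 °C was determined by CellTiter-Glo luminescence and expressed as % activity.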
# TGFb SMAD3 inh = qHTS for Inhibitors of TGF-b. hit rate 1.2% among 410,000. HepG2 CAGA-GFP TGF-b/SMAD3 reporter, GFP fluorescence, 18 h; TGF-beta stimulated, 500 pg/mL final. Potency, µM (top dose mostly 46.1 µM), for inactives: at the top dose activity, negative = inhibition, most hits filed as inhibitors; note: % is set by controls: 0 for no effect and ±100 for the full control effect; nearly all actives have a fitted effect of over 65% in size
#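 HEPG2 CAGA-GFP cells (1000/well, DMEM with 1% FBS) were pre-incubated 2 h at 37 degrees C, given compound by pin tool, then stimulated with TGF-beta at 500 pg/mL final for 18 h before per-cell GFP fluorescence imaging.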
# Active calls of the source: *; ? = inconclusive; · = no result shown; [ ] = dose if it differs, or a comment. Calls come from the whole dose curve; as a rule, active = well fitted curve in the direction sought with a large enough effect; inconclusive = small, poorly fitted or top-dose-only effect, or another doubt; inactive = no such curve, though single readings can be large; an effect the other way counts as inactive or inconclusive. Potency is the fitted concentration of half-maximal effect.
SMILES,HepG2 viability,DT40 TDP1 CPT,HT1080NT lethal,DT40 TDP1 no CPT,HT1080 IDH1KD tx,TGFb SMAD3 inh
O=C(c1cccc(F)c1)N1CCC2(CC1)CN(c1ccncc1)C2,·,-5.4%,·,-25.9%,·,·
COc1ccc(Cn2cc3c(-c4ccc(F)cc4)nnc-3c3cc(OC)c(OC)cc32)cc1,-108.1%,4.11µM*,?,4.11µM*,?,25.3%
COc1ccc(NC(=O)C[C@H]2C(=O)N(Cc3ccccc3)C[C@@H]2C)cc1,1.1%,-5.7%,12.8%,-26.5%,11.5%,10.0%
CC(=O)c1cc(F)c(N2CCOCC2)cc1C,-9.5%,-14.2%,0.7%,1.2%,13.5%,3.3%
COc1ccc2c(c1)[C@]1(C)CCC(=O)C[C@H]1CC2,·,-12.1%,·,-23.7%,·,·
CCS(=O)(=O)N1CC(=O)N(c2ccc(C)c(C)c2)C(C)(C(=O)NC2CCCCCC2)C1 (stereo not drawn),3.5%,?,·,-29.0%,·,-7.7%
Nc1nc(SCC(=O)Nc2cc(Cl)ccc2Cl)n[nH]1,-8.9%,?,-0.2%,?,-1.1%,0.3%
CCCn1c2ccccc2c2cnn(CC(=O)NCCOC)c(=O)c21,4.1%,-18.8%,7.2%,-14.9%,8.5%,-17.5%
COc1ccc(-c2cc(C3C4C=CCCC4(C)C(=O)N3Cc3ccccc3)ccc2F)cc1 (stereo not drawn),-7.9%,·,·,·,·,11.2µM*
O=C(COc1ccccc1)NNc1nc2c(F)cc(F)cc2s1,-3.8%,-1.5%,11.3%,-3.2%,0.1%,29.4%
Clc1ccccc1-c1nn2c(-c3ccncc3)nnc2s1,-18.5%,16.4µM*,-0.9%,23.1µM*,-28.3%,-0.8%
CCCCCCOC(=O)c1ccccc1NC(=O)/C=C/C(=O)O,-46.1%,16.4µM*,-12.0%,?,-16.1%,-6.5%
CCOc1ccccc1NC(=O)CN(c1ccc(OC)cc1)S(=O)(=O)c1c(C)[nH]c(=O)[nH]c1=O,-2.5%,-3.3%,-0.1%,1.1%,2.7%,1.2%
COc1ccc(Br)c(C(=O)NC2CCCC2)c1,-1.4%,-14.7%,10.0%,4.4%,5.2%,1.8%
O=C(NC1CCN(Cc2ccc(Cl)cc2)CC1)c1cn(-c2ccccc2)nc1-c1cccnc1,-28.3%,16.4µM*,2.0%[9.24 µM],?,-15.3%,?
CCN(C(=O)CN1C(=S)NC(C)(C)CC1C)c1ccc(C)c(C)c1 (stereo not drawn),-4.1%,14.6µM*,8.2%,23.1µM*,1.8%,8.7%
CC1(C(=O)Nc2cnc3ccccc3c2)CCN1Cc1ccc2ccccc2c1 (stereo not drawn),-31.8%,14.6µM*,?,?,?,?
COC(=O)c1ccc(N2CCN(C)CC2)c(NC(=O)COc2ccccc2Cl)c1,-17.0%,20.6µM*,-0.2%,23.1µM*,-3.6%,-7.1%
Cn1c(=O)c2cc(NC(=O)NCCc3ccccc3)ccc2n1Cc1ccc(F)cc1,-21.3%,?,-12.0%,?,-22.2%,-24.8%
COc1ccccc1-c1cc(C(F)(F)F)nc(S(=O)(=O)CCCC(=O)Nc2cccnc2Cl)n1,1.6%,2.06µM*,14.6µM*,4.61µM*,25.9µM*,?
C[C@@H]1CN([C@H](C)CO)C(=O)CCCn2cc(nn2)CO[C@H]1CN(C)S(=O)(=O)c1ccc(-c2ccccc2)cc1,7.1%,-13.6%,-5.2%,?,-5.0%,8.1%
CCOC(=O)[C@]12CCCC=C1N(CCC1=CCCCC1)C(=O)[C@H](CC(=O)NCC1CCCCC1)C2,·,?,?,?,23.1µM*,·
COc1ccccc1NC(=O)c1cc(-c2ccc(OC)c(OC)c2)nc2ccccc12,-12.5%,16.4µM*,18.9%,9.2µM*,11.1%,0.0%
COc1ccc(Cl)c(Cn2c(NCc3ccco3)nc3c2c(=O)n(C)c(=O)n3C)c1,5.1%,4.61µM*,-9.1%,3.66µM*,-0.4%,-32.3%
CN(C)C1=NCCN1CC1CCCCC1,8.8%,-1.8%,4.3%,-17.4%,7.0%,17.3%
SMILES,HepG2 viability,DT40 TDP1 CPT,HT1080NT lethal,DT40 TDP1 no CPT,HT1080 IDH1KD tx,TGFb SMAD3 inh
CCOc1ccc(NS(=O)(=O)c2ccc(C(=O)N(C)CC(=O)Nc3cccc(OC)c3)cc2)cc1,-19.5%,18.4µM*,-2.8%[9.24 µM],16.4µM*,?,?
O=C(N/C(=C/c1ccc(F)cc1)C(=O)N1CCCC1)c1ccccc1,-11.7%,0.6%,-1.1%,-15.2%,9.0%,-4.5%
CCOc1cc(/C=C2\C(=O)ON=C2c2ccccc2)cc(Br)c1O,3.9%,?,?,?,?,-18.8%
CSc1ccc(-c2nc(CSCC(=O)N3CCOCC3)c(C)o2)cc1,-25.7%,?,1.6%,?,-14.9%,0.0%
O=C(NCC1CCCN(C(=O)c2cscn2)C1)c1ccc(-c2ccccc2)cc1 (stereo not drawn),-7.1%,-29.4%,-20.8%,20.6µM*,-21.4%,-19.5%
CCC(C)NC(=O)Cn1cnc2sc(C)c(S(=O)(=O)N3CCCCC3)c2c1=O (stereo not drawn),0.7%,-5.0%,15.0%,-9.7%,11.0%,12.9%
NC(=O)c1c(NC(=O)CS(=O)(=O)c2ccc(Cl)cc2)sc2c1CCCCC2,-49.4%,23.1µM*,·,16.4µM*,·,0.0%
C[C@@]12C(=O)N(Cc3ccc(-c4ccccc4)cc3)CC(=O)N1[C@H](/C=C/c1ccccc1)[C@@H]1C(=O)N(c3ccccc3)C(=O)[C@@H]12,11.8%,?,-28.6%,23.1µM*,-10.7%,-8.2%
CNC(=O)CSCc1cnn(-c2ccccc2)c1-n1cccc1,-0.7%,5.8%,-0.6%,-16.7%,6.6%,4.8%
O=C1N=C(N2CCOCC2)S/C1=C/c1cc2c(cc1[N+](=O)[O-])OCO2,-34.2%,11.6µM*,?,13µM*,?,-15.4%
CCCC/C=C/[C@@H](c1ccccc1)C1COC(=O)CC1O (stereo partly drawn),-30.7%,·,·,·,·,-10.2%
CCOC(=O)CN1C(=O)C(O)(C2CCc3ccccc3C2=O)c2ccccc21 (stereo not drawn),-8.8%,?,19.1%,?,16.7%,-30.0%
COc1ccc(Oc2ncc3nc(-c4ccc(OC)cc4)c(=O)n(CCC#N)c3n2)cc1,·,10.5%,·,-8.5%,·,·
COc1ccccc1N(CC(O)COc1c(C)cc(C)cc1C)S(=O)(=O)c1ccccc1 (stereo not drawn),10.8%,?,3.7%,?,-5.0%,12.6µM*
COc1ccc(-c2csc(NC(CO)c3nc4ccccc4n3Cc3ccc(C)cc3)n2)cc1 (stereo not drawn),-30.0%,25.9µM*,?,?,-6.5%,?
COC(=O)C1=C(c2ccccc2)c2ccccc2S(=O)(=O)N1CC(=O)Nc1cccc(C(C)=O)c1,-26.5%,-18.7%,·,?,·,-4.0%
c1ccc2c(-c3nc4ncccc4o3)cccc2c1,3.4%,?,1.3%,?,-8.0%,1.0%
